# Legend:
# Experiment in all cases: PBM binding z-score (relative to random genomic background probes); higher = stronger binding; sequences stand for … in GC…GCGATTGACAGCGTAGAATGAAGG
# [1] = tested on: FXR:RXRa (NR concentration 270 nM, RXRa partner concentration 90 nM)
# How it was run: (§1)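 Binding z-scores take random background probes as their reference. They come from custom Agilent 4×180K protein-binding microarrays incubated 1 h with ligand-free nuclear receptor dimers, with antibodies against each partner (one per run) detecting binding. Scanned fluorescence was regression-normalized.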
# [2] = tested on: LXRa:RXRa (NR concentration 270 nM, RXRa partner concentration 90 nM)
# How it was run: as §1
# [3] = tested on: LXRa homodimer (NR concentration 270 nM)
# How it was run: as §1
# [4] = tested on: LXRb:RXRa (NR concentration 270 nM, RXRa partner concentration 90 nM)
# How it was run: as §1
# [5] = tested on: LXRb homodimer (NR concentration 270 nM)
# How it was run: as §1
# [6] = tested on: PPARa:RXRa (NR concentration 270 nM, RXRa partner concentration 90 nM)
# How it was run: as §1
# [7] = tested on: PPARg:RXRa (NR concentration 180 nM, RXRa partner concentration 90 nM)
# How it was run: as §1
# [8] = tested on: PPARg:RXRa 270nM:90nM, anti-RXR (NR concentration 270 nM, RXRa partner concentration 90 nM)
# How it was run: as §1
# [9] = tested on: PPARg:RXRa 30nM:10nM, anti-RXR (NR concentration 30 nM, RXRa partner concentration 10 nM)
# How it was run: as §1
# [10] = tested on: PPARg:RXRa 90nM:30nM, anti-RXR (NR concentration 90 nM, RXRa partner concentration 30 nM)
# How it was run: as §1
Sequence,PBM binding z-score [1],PBM binding z-score [2],PBM binding z-score [3],PBM binding z-score [4],PBM binding z-score [5],PBM binding z-score [6],PBM binding z-score [7],PBM binding z-score [8],PBM binding z-score [9],PBM binding z-score [10]
ATATGTAGGTTAGCTCGGGTCATTCAGACTAGGC,2.55,4.5,1.52,2.65,0.733,4.08,4.25,3.8,1.34,3.09
AGTCAAAGTTCACTAGGTAACGTATGATTCAGCT,4.96,4.91,2.85,3.16,1.09,4.64,7.19,6.52,3,5.54
CCTAGCAGGCCAGGCTCACTCAAGCATTTCGCTT,-0.543,-0.545,-0.346,-0.706,-0.617,-0.794,-0.439,-0.638,-1.13,-0.853
CCTTACGGGTCACTCCAGGTTTTAGCATCGGAGT,4.87,5.1,0.102,2.85,-0.172,4.69,3.06,3.81,0.53,2.55
TTACCAAGGTGAAGGTCGCTGATCCCTCTGTAGA,1.1,0.984,-0.243,0.689,-1.18,2.43,2.63,4.12,1.98,3.68
TCTTGTAGATCAACAGGAGGTTGAGAAAGATCGA,-0.0264,-0.201,-0.188,-0.211,-0.144,0.467,-0.1,1.33,2.81,2.24
GGAACGAGGGCAAAGTTTATAGCATCTGTCGACG,1.77,1.29,0.174,1.19,-0.358,4.45,7.54,7.55,7,7.92
CAAACTAGGTCAAGAGGTCAGAGTCCGCTTCCCG,5.85,5.23,3.2,4.21,0.8,6.08,9.79,7.9,6.89,8.32
CCGACTGGGGCAAAGGTAACCATACTCAGTACGA,0.167,0.164,-0.55,0.446,-1.32,4.5,8.83,7.71,7.84,8.13
TCTATTAGTTGAAGGACAACCGACGAGTCCGTTT,0.875,0.862,0.762,0.67,0.653,0.754,0.353,2.04,4.25,3.08
CGTCCAAGGTCATAGGAGGTCCGTGAAGACAGAT,7.45,5.69,0.811,3.99,0.8,5.61,4.52,5.1,1.5,3.67
TCATTTAGGTAAAAGGTGAAAGTCGGTGTGGTAA,1.72,1.89,0.427,1.95,0.881,5.05,8.63,8.2,9.56,9.37
CCTGCTAGGTCATGGTCAGCAAATCTACAGTATG,3.65,2.33,0.105,1.71,-0.273,3.53,2.37,2.74,0.551,1.8
TCTTGTAGATCAATAGAGGTTAACAAAGTGCGCT,0.932,4.21,0.47,2.29,0.171,2.18,0.373,1.66,2.57,2
CCTACTGGGCCATTCAGAGGTCATTCATCATATG,2.68,4.55,6.9,4.38,0.909,3.72,2.08,3.3,0.754,2.26
CTCGAAAGGCCGGTTGAGGTGAGTATACGGATAA,-0.00227,-0.411,-0.91,-0.654,-0.709,-0.134,-0.122,-0.607,-0.213,-0.48
GCGTGTAGATCAAGGTTAAGAAAGACTAAGCTAA,0.359,0.939,-0.369,0.539,-0.757,1.28,0.0821,0.373,-0.0969,0.289
ATCTCTAGGCAACAAGTTCAGTGAAAGAGAGGAC,0.0391,0.175,-0.0655,0.139,0.432,0.498,0.668,1.15,0.633,1.09
CGTCCAAGGTCAAGGTCAGTGCAAGAGACTCGAA,7.47,5.77,1.19,4.77,0.528,5.84,6.07,6.18,2.4,5.09
